Measurements published in paper PMC5540273 (PLoS ONE, 2017).

Each compound was assayed on T1, ERK2. Settings: concentration: 1 μM,replicates: in singlicate; n = 1.
T1 construct: gene MAPK1
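Further: KINOMEscan kinase panel screen.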

Structure (SMILES)	%Inh [%]
COc1ccc(Nc2nccc(N3CCC(NC(=O)c4cccc(C#N)c4)C3)n2)cc1 (stereo not drawn) [GSK1379730]	26
C[C@@H](Oc1cc(-n2cnc3cc(-c4cnn(C)c4)ccc32)sc1C(N)=O)c1ccccc1Cl [GSK580432]	0
O=C(Nc1n[nH]c2cc(-c3ccco3)ccc12)C1CC1 [SB-737447]	0
COC(=O)Nc1nc2cc(Oc3ccc(NC(=O)Nc4cc(C(F)(F)F)ccc4Cl)cc3)ccc2[nH]1.Cl [GW697465]	0
Cc1cccc2c(-c3ccncc3)c(-c3ccc(F)cc3)nn12.Cl [GW461487]	0
O=c1[nH]cc(-c2ccc(O)cc2)c2sc(-c3ccncc3)cc12 [GSK1033723]	0
COc1cccc(CNC(=O)NC2CCN(c3ccnc(Nc4cc(OC)c(OC)c(OC)c4)n3)C2)c1 (stereo not drawn) [GSK1379765]	0
COc1cccc(OC)c1C(=O)Nc1cccc(-c2nn3ccccc3c2-c2ccnc(Nc3cccc(F)c3)n2)c1 [GSK361065]	6
CC(=O)Nc1nc2cnc(Nc3cc(NC(=O)c4cccc(CC(C)(C)C#N)c4)ccc3C)nc2s1	15
CC(C)S(=O)(=O)N1CCN(Cc2ccc3c(c2)nc(NC(=O)c2ccsc2)n3C[C@H](O)c2ccccc2)CC1 [GW635815]	0
Cc1ccc(Nc2ccnc(Nc3ccc4c(c3)CS(=O)(=O)C4)n2)cc1O.Cl [GW579362]	0
Cc1nnc(-c2ccc3occ(-c4ccc(S(C)=O)cc4)c3n2)o1 (stereo not drawn)	19
